target: GHDC; assay: pooled miR-30 sensor sort-seq; sequence = guide strand; details: shRNA
Also: reference of the scale not given here.

Row | Sequence | sensor-assay potency score (higher = more potent)
1 | TGCTGCTCTCCACACAGCCATG | -2.06
2 | TTGTAGGCACCAACCACTCGCA | -0.926
3 | AGAAGTTCGACAGCCGTCCCAG | -0.973
4 | TTCCTCTGACAGATTCCTCAGC | -0.103
5 | TTTTCCTCTGACAGATTCCTCA | -0.542
6 | TAGCTCTTCACCATCAGTCTCC | 0.0115
7 | TCCAGCCTGCAGATGAACCTGA | -0.985
8 | TCAGAGAACAGGTCTTCACCAA | 0.187
9 | TTATGTCTGTGCTCCTTCTGAG | -0.0646
10 | ATTGTAGGCACCAACCACTCGC | 0.0645
11 | CTGCTCTCCACTGTCTTCCTGC | -1.58
12 | TCCACTGTCTTCCTGCTGGGTC | -1.07

target: GHRL; assay: as above; details: shRNA

Row | Sequence | sensor-assay potency score (higher = more potent)
13 | TTGATTCCAACATCAAAGGGGG | 0.299
14 | TAGAGCTCGGGGCTGCAGCTTG | -0.899
15 | TCTCTGCTGGACTCTCTGGTGT | -0.98
16 | TCTTCGACTCCTTTCTCTGCTG | -0.622
17 | TTGACCTCCATCTTCCGGGCGG | -0.454
18 | TGAGCTTGTACAACAGTCGTGG | 0.776
19 | TGTCCTGAAGAAACTTCCCCAG | -1.03
20 | TTCTCTGCTGGACTCTCTGGTG | -0.904
21 | TTTCTCTGCTGGACTCTCTGGT | 0.0983
22 | TACTGAACCCCTGACAGCTTGA | -0.592
23 | TGCTTGACCTCCATCTTCCGGG | -0.583
24 | TTCTGCTTGACCTCCATCTTCC | -0.0657

target: GHR; assay: as above; details: shRNA

Row | Sequence | sensor-assay potency score (higher = more potent)
25 | TATGAATGGAGGTATAGTCTGG | 0.0222
26 | TTAGAAGTCTGTCTGTGTCTGA | 0.716
27 | TAATCTTTGGAACTGGAACTGG | -0.523
28 | TCATACTCCAGAACCATCCATC | -0.368
29 | TAGAAGTCTGTCTGTGTCTGAT | -0.00194
30 | TTCATCAACAGAGAAACACTTT | 0.81
31 | TTTCTGAATATCTGCATTGCGT | -0.999
32 | TTCTGGTATAGAACAGCTGTAT | -1.1
33 | TGAACTTGGATTGCTTAGCTGA | 0.127
34 | TTAGCTTGATACAATAAGGTAT | 0.218
35 | TAGCTCAATAAATTCAACCCAA | -0.0787

target: GHSR; assay: as above; details: shRNA

Row | Sequence | sensor-assay potency score (higher = more potent)
36 | AAGTCTGAACACTGCCACCCGG | -1.26
37 | TTTCACGGTTTGCTTGTGGTTC | -0.265
38 | TAGAAGAGGACAAAGGACACGA | 0.735

Source: the OligoGym collection
